hgDAF12 agonist: hgDAF-12 agonism, primary luciferase screen | HEK293 GAL4-hgDAF12 UAS-luciferase reporter, agonist luminescence; normalized to butyrate control | hit rate 1.8% among 370,000 | AID 687014 | activation, % at 6.8 µM;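 active = activation above a cutoff set at the mean of all screened compounds plus 3 SD, cut at about 10% in these data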
DAX1 inh-1: NR0B1 (DAX1) inhibition; hit rate 0.99% among 340,000; P51843; inhibition, % at 6.75 µM; HEK293 Gal4-DAX1 luciferase reporter, luminescence;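 active = inhibition above the mean over all tested compounds plus 3 SD, cut at about 4.2% in these data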;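 note: inhibition shows as a rise in luminescence from relieved DAX1 repression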
Target sequence (P51843 207-470 limits assumed): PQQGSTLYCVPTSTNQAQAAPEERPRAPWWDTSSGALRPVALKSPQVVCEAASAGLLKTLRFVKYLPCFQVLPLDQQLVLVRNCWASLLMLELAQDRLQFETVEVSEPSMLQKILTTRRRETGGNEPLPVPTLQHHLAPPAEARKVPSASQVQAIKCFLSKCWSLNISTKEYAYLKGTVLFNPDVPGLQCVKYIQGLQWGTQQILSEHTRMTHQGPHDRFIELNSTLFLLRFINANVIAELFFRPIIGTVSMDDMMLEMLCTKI
DAX1 inh-2: blocks DAX1 repression of SF-1 activated StAR promoter; HEK293T StAR-luciferase reporter, SF-1/DAX-1 repression relief; inhibition, % at 6.8 µM; hit rate 1.1% among 370,000;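 active = inhibition above the mean over all tested compounds plus 3 SD, cut at about 3.6% in these data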;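 note: higher inhibition means more luminescence from relief of DAX-1 repression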
SMARCA2 activ: SMARCA2 function activation, primary screen; MG213 cells, MMTV-luciferase reporter, dexamethasone, overnight; activation, % at 9.1 µM; hit rate 1% among 370,000; AID 652017; in the data active = activation above about 7.8%
hcDAF12 agonist: H. contortus DAF-12 activation, primary screen. HEK293 hcDAF-12 lit1-tk-luc reporter, luminescence; 0% DMSO, 100% Δ7-dafachronic acid. hit rate 1.4% among 370,000. activation, % at 6.8 µM;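 active = activation above the mean of all tested compounds plus 3 SD, cut at about 5.5% in these data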
ssDAF12 agonist: activates DAF-12 receptor from parasite S. stercoralis; HEK293 ssDAF-12/GRIP1 lit1-tk-luc reporter, luminescence; % of 3 µM dafachronic acid response; activation, % at 6.8 µM; hit rate 1% among 370,000; AID 652126;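 active = activation above the mean over all tested compounds plus 3 SD, cut at about 0.9% in these data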
Each line names hits and unclear results; the compound was inactive in the other large screens. In the library only some 4.8% were active in any assay of this set; here they are far more common.

Cc1onc(NC(=O)c2ccc(Cl)cc2Cl)c1Br	hgDAF12 agonist 11
Cn1cccc1C(=O)NC(=O)CSc1nc2ccccc2s1	ssDAF12 agonist 1.0
Cc1ccccc1N(CC(=O)NCCSCc1ccco1)S(C)(=O)=O	none
Cc1c(C(=O)N2CCCC2)oc2ccc(Br)cc12	none
C=CCSc1nnc2nc3[nH]c4c(C)cccc4c3nn12	ssDAF12 agonist 0.9
O=C(/C=C/c1cccc(Cl)c1)NCCc1ccccc1	none
COc1ccc2[nH]c(C)c(CCNC(=S)Nc3cc(C)cc(C)c3)c2c1	none
CCOC(=O)C1(Cc2ccc(OC)cc2)CCN(C(=O)c2cc(C)on2)CC1	none
COc1ccc2nc(SCC(=O)C(C)(C)C)[nH]c2c1	DAX1 inh-1 4.5
COc1cc(Cl)ccc1OCc1cc(C(=O)N2CCCCCCC2)no1	none
Cc1cccc(CCNc2nc3ccc(C)cc3n3cnnc23)c1	DAX1 inh-1 5.0
COc1cc(CN2CCC(n3nccc3NC(=O)C3CC3)CC2)cc(OC)c1	none
COc1cc([N+](=O)[O-])ccc1NC(=O)COC(=O)c1n[nH]c2ccccc12	hcDAF12 agonist 6.3
COc1cc(Cl)ccc1OCc1cc(C(=O)N2CCN(C)CC2)no1	none
COC(=O)[C@]12C[C@H](CC(=O)N3CCN(C(=O)c4ccco4)CC3)C(=O)N(Cc3cccc4ccccc34)C1=C[C@H](COCc1ccccc1)O[C@@H]2C	none (no result: DAX1 inh-1)
CCCCC(=O)N1CCN(c2nc3ccc(Cl)cc3s2)CC1	none
C[C@H](NC(=O)[C@H](Cc1ccccc1)n1c(=O)[nH]c2ccccc2c1=O)C(=O)N1CCC(C(=O)O)CC1	DAX1 inh-1 4.9
CCN(CC)CCC=C(c1cccs1)c1cccs1	SMARCA2 activ 7.9
CCc1c(C)c2ccc(OCC(=O)NCC3CCC(C(=O)O)CC3)c(C)c2oc1=O (centres undefined)	hgDAF12 agonist 11
O=C(NC(=S)NNC(=O)c1ccco1)c1ccc(F)cc1	none
COc1ccc(NC(=S)Nc2cc(C)[nH]n2)cc1Cl	none
COc1cc(-c2cnc3c(NC=O)cc(-c4ccccc4)cn23)cc(OC)c1OC	DAX1 inh-2 4.2 (no result: DAX1 inh-1)
CCN(C(=O)CSc1n[nH]c(-c2cccs2)n1)C1CCS(=O)(=O)C1 (centres undefined)	none
FC(F)(F)c1ccc(NCCc2ccccc2)nc1	DAX1 inh-1 5.1
C=CCn1c(C)cc(C(=O)COC(=O)CNC(=O)c2ccccc2)c1C	none
Cc1ccc(CNC(=O)CCc2ccc(S(=O)(=O)NC3CCCCC3)cc2)cc1	hcDAF12 agonist 5.8
O=C1CCC[C@@H]2Cc3nc4cc5c(cc4cc3[C@@H]3CCN1[C@H]23)OCO5	DAX1 inh-1 6.1
COc1ccccc1NS(=O)(=O)c1ccc(N/N=C/C=C/c2ccccc2[N+](=O)[O-])c([N+](=O)[O-])c1	none
Cc1ccc2nc(SCC(=O)Nc3ccc4c(c3)OCCO4)[nH]c2c1	none
O=C(Nc1ccc2c(c1)OCO2)Nc1ccc(F)cc1F	hgDAF12 agonist 11
Clc1ccc(-c2nc3ccccc3nc2-c2ccccc2)cc1	hcDAF12 agonist 6.1
S=C(SCc1c(Cl)cccc1Cl)N1CCSCC1	none (no result: DAX1 inh-1)
CCCCCn1nnc2c(=O)oc3ccccc3c21	ssDAF12 agonist 1.1
O=C(Nc1cccc([N+](=O)[O-])c1)c1cc2ccccc2cc1O	none
Cn1cccc1C(=O)NC(=O)COC(=O)CC12CC3CC(CC(C3)C1)C2	none
Cc1cc(C)nc(N/C(=N\S(=O)(=O)Cc2ccccc2)Nc2ccccc2Br)n1	DAX1 inh-1 4.4
COc1ccccc1C=NN=Cc1ccccc1OC	ssDAF12 agonist 1.1
O=C(NCc1csc(-c2cccs2)n1)C1CCCCC1	DAX1 inh-1 4.5
CCc1ccc2oc(-c3cc(N)cc(C)c3O)nc2c1	none
Clc1ccc(-c2nnc(-c3ccccc3)nc2-c2c[nH]c3ccccc23)cc1	ssDAF12 agonist 1.6
Cc1cc(NC(=O)c2cc(-c3ccc(C)s3)nc3ccccc23)no1	ssDAF12 agonist 1.7
CSCCC(C(=O)NC1CCCC1)n1c(-c2ccccn2)nc2ccccc21 (centres undefined)	none (no result: DAX1 inh-1)
Cc1cc(NC(=O)c2ccc(-c3ccccc3[N+](=O)[O-])o2)no1	none
CCOC(=O)c1c(C)[nH]c(C(=O)OCc2ccc(C)cc2)c1C	DAX1 inh-2 4.2
